Source: PubChem
FBW7 act: human FBW7 E3 ligase activation, primary screen; 650,000 tested, 0.13% active; AlphaScreen FBW7–phospho-cyclin E peptide binding, activator screen; normalized activity (activation), % at 26.1 µM; in the data active = normalized activity above about 1.9%;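 note: purified mutant Fbw7 with reduced substrate affinity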
TEAD-YAP block: TEAD-YAP interaction inhibition; HEK-TIYL cells, TEAD-Gal4/YAP UAS-luciferase luminescence; inhibition, % at 9.12 µM; 640,000 tested, 1.4% active; in the data active = inhibition above about 32%;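 note: 0% = median of test compound wells and 100% = reference inhibitor wells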
GPR151 activ: activates the human receptor GPR151 | 650,000 tested, 1% active | activation, % at 11.2 µM | Q8TDV0 | PathHunter beta-arrestin GPR151 cells, luminescence; in the data active = activation above about 4.9%;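 note: 0% = median of compound wells and 100% = cells with positive control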
Target sequence (Q8TDV0 whole entry, looked up): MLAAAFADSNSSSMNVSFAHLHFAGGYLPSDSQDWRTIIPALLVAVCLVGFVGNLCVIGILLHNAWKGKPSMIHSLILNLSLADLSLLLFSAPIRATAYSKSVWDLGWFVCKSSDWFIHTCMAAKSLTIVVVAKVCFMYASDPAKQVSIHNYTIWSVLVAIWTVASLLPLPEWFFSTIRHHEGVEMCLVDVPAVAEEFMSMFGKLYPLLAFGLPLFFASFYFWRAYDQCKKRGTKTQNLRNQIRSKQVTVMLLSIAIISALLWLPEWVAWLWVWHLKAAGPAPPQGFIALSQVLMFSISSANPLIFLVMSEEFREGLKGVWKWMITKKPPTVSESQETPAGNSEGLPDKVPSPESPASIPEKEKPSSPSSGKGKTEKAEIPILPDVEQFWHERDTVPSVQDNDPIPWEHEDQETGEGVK
MITF primary: inhibitors of human MITF. O75030. AlphaScreen MITF homodimerization, bead proximity signal. inhibition, % at 2.6 µM. 650,000 tested, 0.91% active; in the data active = inhibition above about 50%;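 note: 0% = vehicle wells with protein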
GPR151 confirm: confirmation of human GPR151 activators; shares compounds with GPR151 activ; GPR151 PathHunter beta-arrestin cells, luminescence, 90 min; % of EA-reagent control over plate median; activation, % at 11.2 µM; 6,700 tested, under 10 active;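 active = mean percent activation across replicates above the confirmation screen cutoff of 4.91%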
GPR119 counter: counter-screen for GPR151 activators: effect on human GPR119. shares compounds with GPR151 activ. GPR119 PathHunter beta-arrestin cells, luminescence, 90 min; 0 = compound-well median, 100 = enzyme-acceptor control. activation, % at 11.2 µM. 6,700 tested, 0.3% active. AID 1508611;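 active = mean percent activation in the counterscreen above 29.09%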;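 note: counterscreen on off-target GPR119 to flag nonselective hits from the GPR151 activator screen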
The depositor's hits bear a star; · = no result shown. Only some compounds are listed: those with a hit (about 3.5% of all), similar ones and a draw of the others.

SMILES | FBW7 act | TEAD-YAP block | GPR151 activ | MITF primary | GPR151 confirm | GPR119 counter
COc1ccc(C2C(C#N)=C(N)Oc3cc(N)ccc32)cc1Br (stereo not drawn) | 0 | -8 | 7.6* | 4 | -1 | -4
O=C1NC(=S)NC(=O)C1=Cc1cccc(OC(=O)c2ccc(Cl)cc2)c1 | 0 | -1 | 5.9* | 12 | 0 | 10
CCOc1ccc(NC(=O)CN2N=NC3C(=O)N(c4ccc(Cl)cc4)C(=O)C32)cc1 (stereo not drawn) | 0 | 8 | 5.7* | 2 | 0 | 7
Cc1ccc(C(=O)Nc2ccc(-c3nc4ccccc4o3)cc2)c(Cl)c1 | 1 | -9 | 6.5* | -3 | 1 | 10
CCOc1cc(/C=C2/N=C(c3cccc(C)c3)OC2=O)ccc1OS(C)(=O)=O | 1 | 12 | 13* | 9 | -1 | -18
O=C(O)c1ccc(NC(=O)c2ccccc2NC(=O)c2cccc(Br)c2)cc1 | 0 | 10 | 5.5* | -10 | -1 | -8
O=C(c1ccc(Cn2nnc3ccccc3c2=O)cc1)N1CCc2ccccc2C1 | 0 | 2 | 0 | -7 | · | ·
COc1ccc(S(=O)(=O)Nc2ccc(I)cc2)cc1C | 0 | 4 | 6.8* | 2 | 0 | -8
C=CCc1cc(Cl)ccc1OCCNCCCOC | 0 | 10 | 0 | 25 | · | ·
COCCOCCCN1CCC2(CC1)NC(=O)Cc1ccccc12 | 0 | 7 | -1 | 12 | · | ·
Cc1ccsc1CCNC(=O)C1CCC(CNc2c(N3CCCC3)c(=O)c2=O)CC1 (stereo not drawn) | 0 | 5 | 1 | 7 | · | ·
COc1ccc(N2C3=C(C(=O)CC(C)(C)C3)C(c3ccccc3)C3=C2c2ccccc2C3=O)cc1 (stereo not drawn) | 0 | -6 | 5.6* | -8 | 0 | -5
CC(=O)Oc1ccc(C(=O)c2ccccc2)c(OC(C)=O)c1 | 0 | 10 | 5.6* | 11 | 0 | -1
COC(=O)CCn1c(=O)c2c(nc3n(-c4cc(C)cc(C)c4)c(C)c(C)n23)n(C)c1=O | 0 | -6 | -1 | 4 | · | ·
CCN1C(=O)[C@H]2[C@H]3[C@H](O)[C@H](O)C/C(=N\OCC(C)C)[C@@H]3CC[C@H]2C1=O | 0 | · | 6.6* | 14 | 0 | 12
CN(C)CCCN(CCCN(C)C)Cc1cccc(Oc2ccccc2)c1 | 0 | -4 | 1 | 24 | · | ·
Cc1cc(Cl)ccc1OCC(O)CN1CCCCC1 (stereo not drawn) | 0 | 8 | 0 | -7 | · | ·
Cn1c(=O)c2c(nc(NCCO)n2Cc2ccc(Br)cc2)n(C)c1=O | 0 | 21 | 5.5* | 6 | 1 | 4
CCCCOc1ccc(CSc2nncn2N)cc1[N+](=O)[O-] | 0 | -39 | 5.1* | 9 | -1 | -11
O=C(Cc1cn(-c2ccc(Nc3cnccn3)nn2)c2ccccc12)NCCOc1ccccc1 | 0 | 10 | 6.2* | 7 | -1 | -6
O=C(Nc1ccc(Br)cn1)c1ccc(C2CCCCC2)cc1 | 1 | 10 | 1 | 15 | · | ·
Cc1noc(C)c1COc1ccc(C(=O)OCc2ccc(F)cc2)cc1 | 0 | 5 | 0 | 2 | · | ·
CC(C)c1nc(C(=O)N2CCCC(N3CCOCC3)C2)cs1 (stereo not drawn) | 0 | 5 | 6.7* | -7 | -2 | -19
Cc1ccc(C)n1-c1ccc(-c2ccnc(-c3ccncc3)n2)cc1 | 0 | 4 | 5.4* | 6 | 0 | 0
CC(C)c1ccc(-n2cc(-c3ccc(C(=O)N4CCCC4)cn3)cn2)cc1 | 0 | 19 | 6.2* | 8 | 0 | 7
SMILES | FBW7 act | TEAD-YAP block | GPR151 activ | MITF primary | GPR151 confirm | GPR119 counter
CCNC(=O)/C(C#N)=C/c1c(Oc2ccc(C)cc2)nc2c(C)cccn2c1=O | 0 | 6 | -1 | -8 | · | ·
CC(=O)NC1C(Oc2cc(C)ccc2C)OC(CO)C(O)C1O (stereo not drawn) | 0 | 3 | 5.8* | -17 | 0 | 0
O=C(CSc1nnc(-c2ccc(Br)cc2)o1)NC1CCCC1 | 0 | 3 | 8.1* | 4 | 0 | 1
CC(Sc1nncs1)C(=O)NC(C)c1ccccc1 (stereo not drawn) | 0 | -2 | 5.2* | -5 | 1 | -5
COc1ccc(CNC(=O)NCCn2ccnc2C)cc1 | 0 | -3 | 0 | -14 | · | ·
CN(CC(=O)Nc1ccc(C(N)=O)cc1)CC(=O)Nc1ccccc1Cl | 0 | -5 | 1 | -11 | · | ·
CC(=O)c1ccc(NC(=O)C(Cc2ccccc2)n2cccc2)cc1 (stereo not drawn) | 0 | 5 | 5.2* | 7 | -1 | 6
Cc1cc(C(=O)Nc2ccc3ccccc3c2)oc1C | 0 | -18 | -2 | 9 | · | ·
CC(C)Oc1ccc(C(=O)NCCC(=O)O)cc1 | 0 | -13 | 1 | 16 | · | ·
COc1ccc(-n2ccnc2CN2CCN(C(C)C)C(CCO)C2)cc1 (stereo not drawn) | 0 | -1 | 5.0* | 5 | 0 | -9
Cc1cnc(Nc2ccncc2)cc1Nc1ccccc1C(N)=O | 0 | -1 | 0 | 1 | · | ·
CC(=O)NC(c1ccc(N(C)C)cc1)c1cc(Cl)c2cccnc2c1O (stereo not drawn) | 0 | 30 | 0 | 32 | · | ·
C=C(C)COc1c(I)cc(C=O)cc1OC | 0 | 10 | 6.6* | 10 | 0 | -6
NS(=O)(=O)c1ccc(-c2ccc(/C=c3\sc4nc5ccccc5n4c3=O)o2)cc1 | 0 | -15 | -1 | -7 | · | ·
COC(=O)C1=C(C)Nc2[nH]c(=O)[nH]c(=O)c2C1c1ccccc1F (stereo not drawn) | 0 | 1 | 1 | 14 | · | ·
CCOC(=O)CCC(=O)Nc1cc(-c2ccc(C)cc2)[nH]n1 | 0 | 2 | 0 | -7 | · | ·
O=C(CNS(=O)(=O)c1ccccc1)Nc1cccc(F)c1 | 0 | 2 | 6.0* | 1 | 0 | -3
C=CCOc1ccccc1CN1CCc2nnc(CNC(=O)C3CCCN(C)C3)n2CC1 (stereo not drawn) | 0 | 1 | -1 | 10 | · | ·
COc1ccccc1/C=N/NC(=O)c1ccccc1O | 0 | -29 | 7.1* | -1 | 0 | -7
COC(=O)Oc1c(Br)cc2sc(=O)oc2c1Br | 0 | -2 | 0 | 5 | · | ·
CCOC(=O)c1c(C)c(C(=O)NCCC(C)C)c(C)n1C | 0 | 4 | 12* | -3 | 1 | 4
Cc1ccc2occ(C(=O)c3ccccc3Cl)c(=O)c2c1 | 0 | 11 | 7.7* | 10 | 1 | -6
CC(=O)c1cccc(-c2nc(C(=O)NC3CCN(Cc4ccccc4)CC3)cs2)c1 | 0 | -12 | 9.9* | 15 | 0 | -6
Cc1ccccc1OCCCC(=O)Nc1nc(-c2ccccc2)cs1 | 0 | -1 | 7.1* | -14 | -1 | 0
